For orientation: inhibition means the relative decrease from the control value, in per cent.

For 7 compounds, inhibition results are on record in ChEMBL document CHEMBL1961873, “Compounds: GSK PKIS; Assays: Nanosyn kinase panel” (2012).

The target of assay [1] is Tyrosine-protein kinase Fyn (Homo sapiens) (UniProt P06241). As to conditions: at 1 µM.
The target in assay [2] is Tyrosine-protein kinase HCK (Homo sapiens) (UniProt P08631). As to conditions: at 0.1 µM.
Assay [3] has the same target. As to conditions: at 1 µM.
Assay [4] deals with Insulin-like growth factor 1 receptor (Homo sapiens) (UniProt P08069). As to conditions: at 0.1 µM.
For assay [5] the target is unchanged. As to conditions: at 1 µM.
Assay [6] deals with Insulin receptor (Homo sapiens) (UniProt P06213). As to conditions: at 0.1 µM.
For assay [7] the target is unchanged. As to conditions: at 1 µM.
In assay [8] the target is Insulin receptor-related protein (Homo sapiens) (UniProt P14616). As to conditions: at 0.1 µM.
Assay [9] has the same target. As to conditions: at 1 µM.
Assay [10] deals with T1, Tyrosine-protein kinase ITK/TSK (Homo sapiens) (UniProt Q08881).
T1 sequence (whole entry): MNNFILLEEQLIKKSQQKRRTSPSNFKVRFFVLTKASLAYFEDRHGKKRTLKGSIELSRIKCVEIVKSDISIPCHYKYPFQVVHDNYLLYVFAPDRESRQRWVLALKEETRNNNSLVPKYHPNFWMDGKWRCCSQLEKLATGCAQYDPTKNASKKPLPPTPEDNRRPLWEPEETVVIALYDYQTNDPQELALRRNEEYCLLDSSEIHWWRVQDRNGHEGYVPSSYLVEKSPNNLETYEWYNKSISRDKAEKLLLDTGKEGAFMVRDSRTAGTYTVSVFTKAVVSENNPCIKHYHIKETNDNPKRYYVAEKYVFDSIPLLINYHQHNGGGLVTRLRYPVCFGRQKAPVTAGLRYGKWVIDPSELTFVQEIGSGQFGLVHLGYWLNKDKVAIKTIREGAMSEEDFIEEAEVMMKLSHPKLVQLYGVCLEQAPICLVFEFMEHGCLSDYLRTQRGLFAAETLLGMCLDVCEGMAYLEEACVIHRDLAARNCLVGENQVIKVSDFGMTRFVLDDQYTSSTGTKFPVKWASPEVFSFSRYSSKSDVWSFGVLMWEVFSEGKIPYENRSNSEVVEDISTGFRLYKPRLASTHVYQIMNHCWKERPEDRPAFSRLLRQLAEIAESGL
As to conditions: at 0.1 µM.

Assay [11] deals with T1, Tyrosine-protein kinase ITK/TSK (Homo sapiens). As to conditions: at 1 µM.
In assay [12] the target is Tyrosine-protein kinase JAK1 (Homo sapiens) (UniProt P23458). As to conditions: at 0.1 µM.
The target is the same in assay [13]. As to conditions: at 1 µM.
For assay [14], the target named is Tyrosine-protein kinase JAK2 (Homo sapiens) (UniProt O60674). As to conditions: at 0.1 µM.
The target is the same in assay [15]. As to conditions: at 1 µM.
Assay [16] deals with T2, Tyrosine-protein kinase JAK3 (Homo sapiens) (UniProt P52333).
T2 sequence (whole entry): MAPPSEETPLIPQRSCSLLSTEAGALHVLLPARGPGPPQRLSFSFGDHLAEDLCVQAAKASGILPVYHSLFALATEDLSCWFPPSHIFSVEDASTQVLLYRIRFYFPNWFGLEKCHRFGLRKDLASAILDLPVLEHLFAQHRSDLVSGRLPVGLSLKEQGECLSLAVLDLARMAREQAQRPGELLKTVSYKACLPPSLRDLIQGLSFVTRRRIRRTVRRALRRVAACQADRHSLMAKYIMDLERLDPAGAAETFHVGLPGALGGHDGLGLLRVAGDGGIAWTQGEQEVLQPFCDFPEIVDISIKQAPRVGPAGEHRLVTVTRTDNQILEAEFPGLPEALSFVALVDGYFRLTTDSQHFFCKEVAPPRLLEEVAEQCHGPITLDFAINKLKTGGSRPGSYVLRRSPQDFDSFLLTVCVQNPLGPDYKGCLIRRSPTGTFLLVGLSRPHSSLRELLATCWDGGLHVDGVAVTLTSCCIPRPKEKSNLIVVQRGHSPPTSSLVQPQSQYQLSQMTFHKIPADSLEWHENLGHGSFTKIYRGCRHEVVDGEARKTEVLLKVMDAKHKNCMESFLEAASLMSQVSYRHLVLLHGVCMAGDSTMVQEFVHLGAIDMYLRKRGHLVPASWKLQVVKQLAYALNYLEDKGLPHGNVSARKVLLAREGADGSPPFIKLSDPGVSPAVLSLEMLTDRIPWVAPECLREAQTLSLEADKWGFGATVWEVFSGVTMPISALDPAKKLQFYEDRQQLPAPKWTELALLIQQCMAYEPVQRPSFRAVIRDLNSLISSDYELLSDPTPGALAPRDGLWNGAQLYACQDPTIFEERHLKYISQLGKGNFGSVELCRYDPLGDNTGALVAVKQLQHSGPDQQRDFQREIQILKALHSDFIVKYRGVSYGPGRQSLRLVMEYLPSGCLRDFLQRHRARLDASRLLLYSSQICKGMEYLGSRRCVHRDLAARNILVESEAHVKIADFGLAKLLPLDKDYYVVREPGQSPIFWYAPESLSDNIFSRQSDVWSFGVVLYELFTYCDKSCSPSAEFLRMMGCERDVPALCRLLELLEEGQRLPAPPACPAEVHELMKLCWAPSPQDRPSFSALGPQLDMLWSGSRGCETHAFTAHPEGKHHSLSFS
As to conditions: at 0.1 µM.

The target in assay [17] is T2, Tyrosine-protein kinase JAK3 (Homo sapiens). As to conditions: at 1 µM.
For assay [18], the target named is Vascular endothelial growth factor receptor 2 (Homo sapiens) (UniProt P35968). As to conditions: at 0.1 µM.
For assay [19] the target is unchanged. As to conditions: at 1 µM.
In assay [20] the target is Mast/stem cell growth factor receptor Kit (Homo sapiens) (UniProt P10721). As to conditions: at 0.1 µM.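 Further: values are mean inhibition of KIT, from the GSK PKIS dataset.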

Sequence of Insulin receptor-related protein (Homo sapiens) (P14616 27-742 limits assumed): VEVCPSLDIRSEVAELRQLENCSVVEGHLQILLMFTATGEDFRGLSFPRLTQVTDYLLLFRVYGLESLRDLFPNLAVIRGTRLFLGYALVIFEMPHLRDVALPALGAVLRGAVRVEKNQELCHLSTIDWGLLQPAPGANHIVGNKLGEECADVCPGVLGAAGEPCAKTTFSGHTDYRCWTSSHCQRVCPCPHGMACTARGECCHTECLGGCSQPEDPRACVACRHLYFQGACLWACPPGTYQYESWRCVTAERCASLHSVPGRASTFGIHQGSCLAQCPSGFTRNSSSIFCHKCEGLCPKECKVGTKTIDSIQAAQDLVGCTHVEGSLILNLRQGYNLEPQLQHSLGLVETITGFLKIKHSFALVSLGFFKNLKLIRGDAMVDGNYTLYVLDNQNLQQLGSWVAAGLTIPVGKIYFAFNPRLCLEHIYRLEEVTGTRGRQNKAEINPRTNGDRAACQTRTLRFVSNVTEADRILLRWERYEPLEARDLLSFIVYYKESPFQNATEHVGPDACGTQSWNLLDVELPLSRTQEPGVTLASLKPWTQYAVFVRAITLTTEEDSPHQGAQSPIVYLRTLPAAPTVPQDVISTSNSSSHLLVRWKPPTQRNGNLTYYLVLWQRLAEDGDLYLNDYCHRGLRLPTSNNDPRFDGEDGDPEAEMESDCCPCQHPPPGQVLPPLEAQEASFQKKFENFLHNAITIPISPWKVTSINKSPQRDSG
Sequence of Insulin receptor-related protein (Homo sapiens) (P14616 747-1297 limits assumed): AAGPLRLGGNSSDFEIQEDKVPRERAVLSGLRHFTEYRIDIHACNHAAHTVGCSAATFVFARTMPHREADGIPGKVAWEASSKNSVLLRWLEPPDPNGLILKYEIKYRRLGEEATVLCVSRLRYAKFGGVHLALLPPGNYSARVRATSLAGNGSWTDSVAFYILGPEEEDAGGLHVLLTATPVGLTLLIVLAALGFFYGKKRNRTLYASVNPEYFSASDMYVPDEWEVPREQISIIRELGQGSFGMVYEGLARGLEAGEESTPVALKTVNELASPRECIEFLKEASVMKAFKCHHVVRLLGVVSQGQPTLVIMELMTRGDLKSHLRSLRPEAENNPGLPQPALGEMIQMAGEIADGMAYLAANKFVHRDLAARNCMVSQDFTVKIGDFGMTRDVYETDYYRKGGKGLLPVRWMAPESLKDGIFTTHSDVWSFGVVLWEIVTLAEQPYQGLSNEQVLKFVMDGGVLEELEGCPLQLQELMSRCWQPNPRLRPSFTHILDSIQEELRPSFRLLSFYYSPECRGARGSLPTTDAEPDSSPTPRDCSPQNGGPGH
Sequence of Tyrosine-protein kinase HCK (Homo sapiens) (P08631 2-526 limits assumed): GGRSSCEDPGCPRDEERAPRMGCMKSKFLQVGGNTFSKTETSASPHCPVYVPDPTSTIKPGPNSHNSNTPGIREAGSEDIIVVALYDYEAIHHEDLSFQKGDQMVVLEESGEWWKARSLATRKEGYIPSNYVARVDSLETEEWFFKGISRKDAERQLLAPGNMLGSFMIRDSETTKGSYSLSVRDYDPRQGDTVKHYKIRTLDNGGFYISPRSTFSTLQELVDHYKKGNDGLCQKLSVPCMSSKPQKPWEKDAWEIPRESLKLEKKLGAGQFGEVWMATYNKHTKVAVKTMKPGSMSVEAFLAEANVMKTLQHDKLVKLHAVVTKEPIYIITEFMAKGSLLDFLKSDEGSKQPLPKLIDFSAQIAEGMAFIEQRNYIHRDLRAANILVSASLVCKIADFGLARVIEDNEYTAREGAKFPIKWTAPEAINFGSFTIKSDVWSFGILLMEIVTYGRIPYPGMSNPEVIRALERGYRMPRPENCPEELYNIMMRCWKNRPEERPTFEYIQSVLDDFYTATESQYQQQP
Sequence of Vascular endothelial growth factor receptor 2 (Homo sapiens) (P35968 whole entry): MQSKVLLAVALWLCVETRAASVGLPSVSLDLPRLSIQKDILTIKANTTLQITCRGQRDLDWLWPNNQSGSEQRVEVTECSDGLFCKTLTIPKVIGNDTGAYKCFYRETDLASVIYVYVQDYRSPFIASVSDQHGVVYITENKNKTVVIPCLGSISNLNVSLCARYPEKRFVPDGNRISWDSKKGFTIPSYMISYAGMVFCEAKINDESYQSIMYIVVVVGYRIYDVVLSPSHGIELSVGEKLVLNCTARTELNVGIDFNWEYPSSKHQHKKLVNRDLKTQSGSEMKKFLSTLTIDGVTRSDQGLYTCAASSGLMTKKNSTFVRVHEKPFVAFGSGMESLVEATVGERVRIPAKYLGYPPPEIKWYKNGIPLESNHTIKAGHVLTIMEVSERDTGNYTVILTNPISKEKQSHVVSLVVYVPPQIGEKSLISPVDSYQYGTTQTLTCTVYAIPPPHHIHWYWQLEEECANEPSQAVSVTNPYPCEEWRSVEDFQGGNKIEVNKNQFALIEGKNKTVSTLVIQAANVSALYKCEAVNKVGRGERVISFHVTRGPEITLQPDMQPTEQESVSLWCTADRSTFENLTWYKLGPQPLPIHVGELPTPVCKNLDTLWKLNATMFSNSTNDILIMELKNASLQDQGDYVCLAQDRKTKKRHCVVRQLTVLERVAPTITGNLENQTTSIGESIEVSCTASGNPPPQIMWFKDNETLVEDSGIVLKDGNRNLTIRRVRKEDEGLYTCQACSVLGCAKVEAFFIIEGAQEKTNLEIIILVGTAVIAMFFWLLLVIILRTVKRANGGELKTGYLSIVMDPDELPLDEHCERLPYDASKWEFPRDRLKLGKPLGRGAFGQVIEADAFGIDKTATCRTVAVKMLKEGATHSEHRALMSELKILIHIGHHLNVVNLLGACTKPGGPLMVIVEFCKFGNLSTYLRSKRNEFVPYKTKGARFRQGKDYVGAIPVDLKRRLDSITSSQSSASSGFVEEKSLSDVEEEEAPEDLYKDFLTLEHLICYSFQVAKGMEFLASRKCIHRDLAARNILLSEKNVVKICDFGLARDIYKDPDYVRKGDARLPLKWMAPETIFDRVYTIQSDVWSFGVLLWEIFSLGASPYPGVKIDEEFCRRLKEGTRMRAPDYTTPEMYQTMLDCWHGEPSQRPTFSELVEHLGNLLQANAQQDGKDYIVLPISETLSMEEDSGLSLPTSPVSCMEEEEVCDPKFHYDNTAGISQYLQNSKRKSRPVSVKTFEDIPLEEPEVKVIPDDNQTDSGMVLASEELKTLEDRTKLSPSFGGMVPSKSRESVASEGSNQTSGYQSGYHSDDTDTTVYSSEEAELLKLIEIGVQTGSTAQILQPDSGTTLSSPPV
Sequence of Tyrosine-protein kinase JAK2 (Homo sapiens) (O60674 whole entry): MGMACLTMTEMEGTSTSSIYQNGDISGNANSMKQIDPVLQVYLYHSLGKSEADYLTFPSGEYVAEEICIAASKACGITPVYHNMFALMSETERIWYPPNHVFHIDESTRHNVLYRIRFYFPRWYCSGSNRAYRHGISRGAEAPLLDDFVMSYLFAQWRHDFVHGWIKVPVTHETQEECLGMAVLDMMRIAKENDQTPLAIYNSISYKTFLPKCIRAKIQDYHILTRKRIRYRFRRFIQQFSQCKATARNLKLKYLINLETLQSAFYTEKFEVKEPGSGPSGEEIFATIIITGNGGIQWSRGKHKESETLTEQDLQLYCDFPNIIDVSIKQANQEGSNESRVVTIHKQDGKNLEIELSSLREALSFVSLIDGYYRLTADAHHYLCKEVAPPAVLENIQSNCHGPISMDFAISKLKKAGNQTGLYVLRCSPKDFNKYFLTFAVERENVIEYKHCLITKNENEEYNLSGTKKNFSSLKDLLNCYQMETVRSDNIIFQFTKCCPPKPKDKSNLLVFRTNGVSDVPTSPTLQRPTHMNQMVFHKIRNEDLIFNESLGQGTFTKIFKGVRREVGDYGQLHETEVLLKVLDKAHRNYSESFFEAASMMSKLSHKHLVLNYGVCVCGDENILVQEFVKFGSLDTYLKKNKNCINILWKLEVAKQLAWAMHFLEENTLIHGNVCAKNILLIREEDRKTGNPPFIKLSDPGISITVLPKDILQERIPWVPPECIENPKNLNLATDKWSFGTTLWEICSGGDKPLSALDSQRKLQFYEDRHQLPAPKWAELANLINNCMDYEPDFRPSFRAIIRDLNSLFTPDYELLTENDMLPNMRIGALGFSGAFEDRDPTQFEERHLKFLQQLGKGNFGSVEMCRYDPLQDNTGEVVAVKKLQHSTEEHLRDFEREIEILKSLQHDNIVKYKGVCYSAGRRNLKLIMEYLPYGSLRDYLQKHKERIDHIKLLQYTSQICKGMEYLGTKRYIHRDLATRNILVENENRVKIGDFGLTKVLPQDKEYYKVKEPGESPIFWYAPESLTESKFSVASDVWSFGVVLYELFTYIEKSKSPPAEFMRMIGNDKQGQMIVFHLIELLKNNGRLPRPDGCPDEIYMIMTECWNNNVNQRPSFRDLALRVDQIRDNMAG
Sequence of Tyrosine-protein kinase Fyn (Homo sapiens) (P06241 2-537 limits assumed): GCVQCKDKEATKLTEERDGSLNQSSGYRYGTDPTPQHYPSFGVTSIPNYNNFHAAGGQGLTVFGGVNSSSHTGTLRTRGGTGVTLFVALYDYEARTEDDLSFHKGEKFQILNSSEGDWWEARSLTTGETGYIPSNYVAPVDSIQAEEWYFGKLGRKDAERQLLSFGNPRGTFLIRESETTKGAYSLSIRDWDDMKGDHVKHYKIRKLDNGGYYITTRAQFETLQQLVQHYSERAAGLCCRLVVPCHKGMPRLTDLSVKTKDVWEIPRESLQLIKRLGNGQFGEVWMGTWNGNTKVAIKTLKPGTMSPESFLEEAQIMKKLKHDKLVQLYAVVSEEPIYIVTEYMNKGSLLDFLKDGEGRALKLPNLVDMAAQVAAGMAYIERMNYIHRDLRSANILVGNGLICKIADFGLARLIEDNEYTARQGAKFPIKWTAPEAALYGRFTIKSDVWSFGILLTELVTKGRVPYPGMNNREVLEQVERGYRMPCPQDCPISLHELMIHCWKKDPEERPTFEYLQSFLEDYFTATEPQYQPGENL

`CN(C)CCOc1ccc(-c2nc(-c3ccncc3)c(-c3ccc4c(c3)CC/C4=N\O)[nH]2)cc1`: the inhibition in assay [1] was determined as 8.51%; in [2], 3.04%; in assay [3], 8.01%; in assay [4], 4.59%; in assay [5], 3.85%; in assay [6], 5.62%. In addition, the inhibition in assay [7] was determined as 2.19%; in [8] it was 6.12%; in assay [9] it was 3.86%; in assay [10], 0.77%; in assay [11], 1.79%; in [12], 3.43%. The inhibition is 1.76% in [13]; 1.76% in [14]; 1.36% in [15]; -1.43% in assay [16]; 0.64% in assay [17]; 3.5% in assay [18]. Besides, the values for the inhibition in [19] and in [20] were 5.84% and 4.23%, respectively.
With `FC(F)(F)c1cccc(-c2nn3ncccc3c2-c2ccnc(Nc3ccc4c(c3)OCCO4)n2)c1`, the inhibition in [1] is 48.1%; in [2] it was 5.43%; in assay [3], 31.2%; in assay [4], -0.53%; in assay [5], 1.37%; in [6], -1.37%. Further, the inhibition was 3.05% in assay [7]; 0.31% in assay [8]; 1.27% in assay [9]; 0.97% in [10]; 2.97% in [11]; -1.29% in assay [12]. The inhibition in assay [13] is -0.53%; in [14], 0.96%; in assay [15] it was 1.37%; in assay [16], -0.61%; in [17], 0.66%; in assay [18] it was 12.6%. The values for the inhibition in [19] and in assay [20] were 49.6% and 2.36%, respectively.
Take `CCn1c(-c2nonc2N)nc2c(C#CC(C)(C)O)nc(OC[C@H](N)c3ccccc3)cc21`: the inhibition in assay [1] was found to be 4.61%; in assay [2] it was 2.17%; in assay [3], 9.34%; in [4], 6.38%; in assay [5], 2.6%; in [6], 7.87%. Further, the inhibition in assay [7] was determined as 1.38%; in assay [8], 0.82%; in assay [9] it was 2.71%; in [10], 2.08%; in assay [11], 1.49%; in assay [12] it was 1.86%. Besides, the inhibition was -0.29% in assay [13]; -0.06% in assay [14]; 1.71% in assay [15]; -2% in assay [16]; -0.34% in assay [17]; 59.6% in assay [18]. The inhibition in [19] was determined as 96.1%; in [20], 3.94%.
Consider `Cc1ccc(O)cc1Nc1ccnc2cc(-c3ccccn3)ccc12`, for which the inhibition in assay [1] was 88.5%; in [2], 70.9%; in assay [3] it was 87.9%; in assay [4] it was 5.77%; in [5] it was 4.82%; in assay [6], 5.4%. Also, the inhibition stood at 5.51% in [7]; 5.36% in [8]; 3.66% in [9]; 1.62% in assay [10]; 2.42% in assay [11]; 7.02% in assay [12]. Also, the inhibition in assay [13] was 3.25%; in [14], 2.62%; in assay [15], 3.62%; in assay [16] it was -1.06%; in assay [17], 0.79%; in assay [18], 78.6%. In addition, the inhibition turned out to be 93.5% in assay [19] and 10.4% in assay [20].
Consider `CC(=O)NCc1cccc(C#Cc2cncnc2Nc2ccc(OCc3cccc(F)c3)c(Cl)c2)c1`, for which the inhibition turned out to be 3.27% in assay [1]; 2.8% in [2]; 2.97% in [3]; 0.82% in [4]; 1.07% in [5]; 2.9% in assay [6]. Moreover, the inhibition in assay [7] is 0.68%; in assay [8] it was -0.93%; in [9] it was -0.28%; in assay [10] it was 0.36%; in [11], 0.81%; in assay [12], 0.65%. In addition, the inhibition in assay [13] was 4.76%; in assay [14], -0.2%; in [15], -3%; in assay [16] it was -0.21%; in assay [17], 4.46%; in assay [18], 0.67%. The inhibition was 8.91% in assay [19] and -1.01% in assay [20].
As for `NS(=O)(=O)c1ccc(Nc2ncc(-c3ccccc3)o2)cc1`, the inhibition in assay [1] stood at 5.41%; in assay [2], 4.43%; in [3], 10.7%; in [4], 3.39%; in assay [5] it was 3.81%; in assay [6] it was 2.2%. Further, the inhibition in assay [7] is 4.14%; in assay [8] it was 3.04%; in assay [9], 1.16%; in assay [10], 1.19%; in assay [11], 2.34%; in assay [12] it was 3.09%. The inhibition was 5.63% in [13]; 0.87% in assay [14]; 3.74% in [15]; -0.66% in assay [16]; 3.55% in assay [17]; 6.16% in assay [18]. Also, the inhibition in [19] was found to be 23.6%; in [20], 38.7%.
For the compound `c1ccc(COc2ccc(Nc3ncnc4ccc(-c5ccco5)cc34)cc2)cc1`, the inhibition in assay [1] is 3.93%; in [2] it was 1.03%; in assay [3] it was 1.93%; in assay [4], -0.83%; in assay [5], -0.77%; in assay [6], 0.94%. The inhibition in [7] was 0.94%; in [8], 0.38%; in [9], 0.28%; in assay [10] it was -0.91%; in [11], 0.76%; in assay [12] it was 4%. For the same compound, the inhibition was 2.21% in assay [13]; 0.1% in assay [14]; -0.74% in assay [15]; -2.56% in assay [16]; -0.1% in assay [17]; 0.23% in [18]. Also, the inhibition in [19] is -0.38%; in [20] it was 0.2%.
